Source: PubChem BioAssay
VDR inh: inhibitors of human vitamin D receptor; 400,000 tested, 0.93% active; VDR-SRC2-3 peptide fluorescence polarization, 2 h; Potency, µM, without a hit: max response, negative = inhibition, hits mostly inhibitors; AID 504847; P11473
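Signal is fluorescence polarization, reporting how far test compounds block the interaction of VDR with the SRC2-3 coregulator peptide after a 2 h room-temperature incubation.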
Sfp PPTase inh: Sfp phosphopantetheinyl transferase inhibition; Q9F4F7; Biochemical Sfp PPTase activity, qHTS; Potency, µM, for the others: largest response in the series, negative = inhibition, most hits filed as inhibitors; 310,000 tested, 3.5% active; AID 1490;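 also: the enzyme is Sfp with the accession as filed and its product quenches rhodamine fluorescence; 0% = enzyme reaction without inhibitor and -100% = no enzyme wells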
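Step 1, compound plus 15 nM Sfp-PPTase, 15 min, room temperature. Step 2, add rhodamine-CoA (5 uM) and BHQ-2-YbbR (12.5 uM). Step 3, read 525/598 nm fluorescence at 0 and 30 min.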
TrxR1 substrate: rat thioredoxin reductase 1 substrate activity. Potency, µM (top dose mostly 114 µM), for the others: top-dose activity change, negative = substrate turnover. AID 588456. 390,000 tested, 0.01% active. O89049. purified TrxR1 substrate turnover, NADPH consumption readout; also: nearly all actives have a fitted effect of over 50% in size
Target sequence (O89049 whole entry, looked up): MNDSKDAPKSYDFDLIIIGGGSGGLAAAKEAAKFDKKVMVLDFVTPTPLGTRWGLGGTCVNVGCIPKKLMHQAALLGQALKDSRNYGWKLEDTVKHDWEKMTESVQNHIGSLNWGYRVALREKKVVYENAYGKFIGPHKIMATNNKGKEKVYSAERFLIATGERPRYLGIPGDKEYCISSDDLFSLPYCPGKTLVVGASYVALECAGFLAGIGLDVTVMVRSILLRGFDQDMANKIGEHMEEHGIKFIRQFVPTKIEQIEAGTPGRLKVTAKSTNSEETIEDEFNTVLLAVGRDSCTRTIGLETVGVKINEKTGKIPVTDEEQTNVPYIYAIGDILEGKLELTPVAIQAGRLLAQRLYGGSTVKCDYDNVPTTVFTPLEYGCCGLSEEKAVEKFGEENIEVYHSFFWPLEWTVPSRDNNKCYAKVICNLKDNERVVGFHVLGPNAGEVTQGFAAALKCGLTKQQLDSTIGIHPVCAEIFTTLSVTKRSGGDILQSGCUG
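Rat TrxR1, dispensed at 90 nM, was prereduced with 400 uM NADPH (final) for 5 min at ~22 deg C, then incubated with compound 15 min before 400 uM selenite. A first-read NADPH fluorescence drop versus no-compound background flagged substrates.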
IDH1 R132H inh: inhibitors of human mutant IDH1 R132H | AID 602179 | IDH1-R132H enzyme, NADPH consumption, diaphorase/resazurin fluorescence | O75874 | 390,000 tested, 0.093% active | Potency, µM (titrated, usually from 76.6 µM), without a hit: at the highest dose activity change, negative = inhibition, usual class: inhibitors; also: nearly all actives have a fitted effect of over 65% in size
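IDH1-R132H (0.5 ug/mL dispensed) in pH 7.5 Tris buffer was preincubated 30 min with compound, then given a substrate mix of 0.016 mM NADPH and 2 mM alpha-KG for 80 min at room temperature; remaining NADPH was read by diaphorase/resazurin fluorescence.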
rTrxR1 inhibitor: blocks rat thioredoxin reductase 1; O89049; recombinant rTrxR1, NADPH fluorescence consumption, selenite substrate; Potency, µM (top dose mostly 114 µM), inactives show at the highest dose activity change, negative = inhibition, most hits filed as inhibitors; 390,000 tested, 1% active; AID 588453; also: nearly all actives have a fitted effect of over 65% in size
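Rat TrxR1 (90 nM in the dispensed reagent) was pre-reduced with 400 uM NADPH for 5 min at room temperature, then incubated with compound for 15 min. After 400 uM selenite was added, NADPH fluorescence (Ex 340/Em 450 nm) was followed for 8 min.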
PLK1 PBD inh: blocks phosphopeptide binding to human PLK1 polo-box domain | P53350 | Plk1 PBD binding of FITC phosphopeptide, fluorescence polarization | Potency, µM, inactives show max response, negative = inhibition, hits mostly inhibitors | 360,000 tested, 2.8% active | AID 720504; also: series mostly up to about 57 µM; nearly all actives have a fitted effect of over 65% in size
Numbers without * were called inactive; ? = inconclusive; nt = no result shown; [ ] = remark or other dose. In the library only some 5.2% were active in any assay of this set; here they are far more common. Calls follow the shape of the dose curve; as a rule, active = well fitted curve in the direction sought with a large enough effect; inconclusive = small, poorly fitted or top-dose-only effect, or another doubt; inactive = no such curve, though single readings can be large; an effect the other way counts as inactive or inconclusive. Unless noted, % is scaled to controls: 0 for no effect and ±100 for the full control effect; potency is read from the fitted curve at half-maximal effect.

SMILES	VDR inh	Sfp PPTase inh	TrxR1 substrate	IDH1 R132H inh	rTrxR1 inhibitor	PLK1 PBD inh
Cc1csc2nc(COC(=O)c3ccc(NC(=O)C(C)Oc4ccccc4)cc3)cc(=O)n12 (stereo not drawn)	2.4%	nt	2.8%[57.1 µM]	-6.4%	11.3%[57.1 µM]	nt
CC1=C(C#N)C(C)C2=C(CC(C)(C)CC2=O)N1 (stereo not drawn)	-4.3%	8.2%	92.9%	-9.4%	-10.9%	29.9µM*
N#Cc1ccc(N2CCc3ccccc3C2)c([N+](=O)[O-])c1	6.0%	44.7µM*	-22.4%[57.1 µM]	6.8%	5.8%[57.1 µM]	-5.7%
Cc1cc(NS(=O)(=O)c2ccc(NC(=S)NC(=O)c3ccc(C(C)(C)C)cc3)cc2)no1	-11.5%	-10.2%	2.9%[0.457 µM]	0.2%	44.7µM*	?
COc1ccc(CCNC(=O)C(=O)NCC(c2cccs2)S(=O)(=O)c2cccs2)cc1 (stereo not drawn)	4.9%	nt	2.0%[57.1 µM]	20.9%	8.6%[57.1 µM]	nt
COc1ccc(C(=O)c2c(C)c3ccccc3n2CC(O)CNC(C)C)cc1 (stereo not drawn)	-14.5%	31.6µM*	-1.1%	17.8%	1.3%	-0.3%
COc1ccc(CC(=O)Nc2ccc3nc(N4CCCCC4)cc(C)c3c2)cc1	7.4%	nt	28.3%	0.5%	?	nt
COc1ccc(C(=S)N2CCN(c3cccc(Cl)c3)CC2)c(OC)c1	?	17.8µM*	-5.0%	1.5%	-5.0%	11.9µM*
C=CCc1cccc2cc(C(=O)Nc3ccccc3C(=O)O)c(=O)oc12	3.4%	-4.5%	-12.3%[57.1 µM]	0.0%	-9.3%[57.1 µM]	11.9µM*
CSc1nc(Oc2cccc(C(F)(F)F)c2)cc(C(F)(F)F)n1	-23.0%	-6.5%	0.6%[57.1 µM]	0.5%	4.8%[57.1 µM]	26.7µM*
O=C(CSc1nc2c(c(=O)[nH]1)CCC2)Nc1ccccc1C(F)(F)F	8.6%	nt	-6.8%	nt	9.9%	nt
O=C(O)CCNc1nc(C(F)(F)F)nc2ccccc12	12.2%	19.1%	0.9%	-4.3%	4.8%	-0.9%
CCCC(=O)Nc1ccccc1C(=O)OCc1cc(=O)n2nc(C(C)C)sc2n1	18.1%	nt	-4.9%[57.1 µM]	-11.8%	2.8%[57.1 µM]	nt
Cn1c(-c2ccccc2)nc2cnccc21	?	-6.4%	7.0%	-10.1%	14.6%	23.8µM*
COCc1nnc(NC(=O)C2CCN(C(=O)c3ccco3)CC2)s1	-7.5%	50.1µM*	2.8%[57.1 µM]	2.5%	17.0%[57.1 µM]	26.7µM*
O=C1NN(c2ccccc2)C(=O)/C1=C\c1ccc(-c2cc([N+](=O)[O-])ccc2O)o1	-2.3%	79.4µM*	-16.6%	9.7%	?	?
FC(F)(F)c1ccc(Cl)c(-n2c(Cc3cccs3)n[nH]c2=S)c1	2.2%	79.4µM*	-5.2%	10.7%	-16.9%	-18.4%
CCOC(=O)C1=C(C)C(c2ccc(OC)cc2)NC(=S)N1 (stereo not drawn)	28.2µM*	7.9%	-8.5%	2.5%	-12.8%	5.97µM*
COc1ccc(O[C@H]2C=C[C@@H](c3ccccc3)O[C@H]2CO/N=C2/[C@H]3O[C@@H]3[C@@H](O)[C@H]3[C@H]2CCn2c(=O)n(-c4ccccc4)c(=O)n23)cc1	nt	11.7%	nt	nt	nt	nt
COc1ccc(CN2CCNC(=O)C2CC(=O)NC2CCC2)c(OC)c1 (stereo not drawn)	-16.2%	19.9%	-5.1%	1.5%	-17.9%	-18.0%
COc1cccc2c(C)nc(Nc3nc(CSc4nnc(C)s4)cc(=O)[nH]3)nc12	79.4µM*	7.0%	-3.3%	0.7%	6.7%	23.8µM*
CC(C)Cn1c(=O)c2sccc2n2c(CCCC(=O)NCC(C)c3ccccc3)nnc12 (stereo not drawn)	16.6%	nt	2.5%	-6.6%	-0.6%	nt
CCOC(=O)[C@]12Cc3c(cc(OC)c(OC)c3OC)[C@H]1N(CCC(=O)OC)C(=O)c1cc(OC)ccc12	nt	nt	nt	nt	nt	11.9µM*
S=c1[nH]nc(-c2ccccc2)n1/N=C/c1cccs1	9.9%	-27.9%	-6.0%	-2.6%	?	-20.6%
Cc1ccc2[nH]c3c(c2c1)CN(C(=O)CN1CCN(C(=O)c2ccco2)CC1)CC3	nt	6.8%	nt	nt	nt	nt
SMILES	VDR inh	Sfp PPTase inh	TrxR1 substrate	IDH1 R132H inh	rTrxR1 inhibitor	PLK1 PBD inh
CCCCNC(=O)C(NC(=O)c1cnccn1)C(=O)c1ccccc1 (stereo not drawn)	nt	nt	nt	nt	nt	-8.0%
CC(=O)C1=C(C)NC(SCC(=O)c2ccc(Cl)c(Cl)c2)=C(C#N)C1c1ccco1 (stereo not drawn)	13.4%	3.55µM*	5.8%[57.1 µM]	0.4%	?	1.6%
O=c1c(-c2ccccc2)c[nH]n1-c1cccc([N+](=O)[O-])c1	15.7%	11.4%	-6.7%	22.6%	1.0%	-10.2%
O=C(Nc1ccc(Br)cc1)C1CCN(S(=O)(=O)c2cccc3nsnc23)CC1	-5.4%	nt	-3.1%	-3.2%	3.8%	nt
CCN(CC)CCNC(=O)C1c2cc(OC)c(OC)cc2C(=O)N2CCc3ccccc3C12 (stereo not drawn)	2.0%	17.0%	1.9%	6.8%	35.5µM*	-20.8%
COc1ccc(-c2cc(C(=O)OCC(=O)c3cccc(OC)c3)c3cccc(Cl)c3n2)cc1	2.3%	nt	42.5%	-18.5%	59.4%	nt
Cc1ccccc1OCC(=O)OCc1cc(=O)n2ccsc2n1	0.9%	nt	4.0%[57.1 µM]	-6.6%	4.4%[57.1 µM]	nt
Cc1ccc2cc(C)c(Sc3nnnn3-c3ccccc3)nc2c1	3.0%	-2.0%	-4.4%	5.5%	2.3%	-7.2%
CCN(CC)CCOC(=O)C1(C2CCCCC2)CCCCC1	-14.4%	8.1%	-2.3%[57.1 µM]	4.5%	-10.8%[57.1 µM]	-20.9%
Cc1ccccc1NC(=O)CCC(=O)OCC(=O)c1cccc([N+](=O)[O-])c1	-6.7%	27.9%	-4.2%[57.1 µM]	0.7%	-12.7%	-5.9%
COc1ccc(S(=O)(=O)Nc2cccc(-c3ccc4nncn4n3)c2)c(OC)c1	?	nt	-4.9%[57.1 µM]	2.6%	3.9%	16.8µM*
CCOC(=O)C1=C(C)NC(SCC(=O)O)=C(C#N)C1c1ccco1 (stereo not drawn)	3.0%	3.8%	-1.7%	-3.5%	?	-9.2%
O=C(N/N=C\c1ccc([N+](=O)[O-])o1)c1cncc(Br)c1	-1.6%	-1.2%	2.0%[57.1 µM]	4.7%	22.4µM*	-5.6%
CC(=O)C1=C(C)OC(N)=C(C#N)C1c1ccco1 (stereo not drawn)	-12.7%	-16.0%	1.8%[57.1 µM]	16.0%	11.2µM*	-25.8%
